In the supplement of paper PMC7184167:

System: replication-induced senescent mouse newborn dermal fibroblasts (NBF)
Test: relative cell viability of senescent cells (fraction); higher = less killing of senescent cells
Settings: 1 µM; 3 days
Procedure: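 Replication-induced senescent newborn mouse skin fibroblasts (NBFs) in 24-well plates were treated with a Selleck FDA-approved drug library at 1 µM for 3 days.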

| Structure (SMILES) | relative cell viability |
| --- | --- |
| CC(C)c1nc(CN(C)C(=O)N[C@H](C(=O)N[C@@H](Cc2ccccc2)C[C@H](O)[C@H](Cc2ccccc2)NC(=O)OCc2cncs2)C(C)C)cs1 [Ritonavir] | 1.15 |
| C[C@@H]1[C@H](O)[C@@H](C)/C=C/C=C/C=C/C=C/C=C/C=C/C=C/[C@H](O[C@@H]2O[C@H](C)[C@@H](O)[C@H](N)[C@@H]2O)C[C@@H]2O[C@](O)(C[C@@H](O)C[C@@H](O)[C@H](O)CC[C@@H](O)C[C@@H](O)CC(=O)O[C@H]1C)C[C@H](O)[C@H]2C(=O)O [Amphotericin B] | 0.766 |
| C[C@]12C=CC(=O)C=C1CC[C@@H]1[C@@H]2C(=O)C[C@@]2(C)[C@H]1CC[C@]2(O)C(=O)CO [Prednisone] | 0.875 |
| C[C@H]1C[C@H]2[C@@H]3CCC4=CC(=O)C=C[C@]4(C)[C@@]3(F)[C@@H](O)C[C@]2(C)[C@@]1(O)C(=O)CO [Betamethasone] | 0.229 |
| COc1nc(N)nc2c1ncn2[C@@H]1O[C@H](CO)[C@@H](O)[C@@H]1O [Nelarabine] | 1.08 |
| CC[C@H]1OC(=O)[C@H](C)[C@@H](O[C@H]2C[C@@](C)(OC)[C@@H](O)[C@H](C)O2)[C@H](C)[C@@H](O[C@@H]2O[C@H](C)C[C@H](N(C)C)[C@H]2O)[C@](C)(O)C[C@@H](C)CN(C)[C@H](C)[C@@H](O)[C@]1(C)O [Azithromycin] | 0.879 |
| Cc1nc2n(c(=O)c1CCN1CCC(c3noc4cc(F)ccc34)CC1)CCCC2 [Risperidone] | 0.76 |
| CCc1cc(C(N)=S)ccn1 [Ethionamide] | 0.932 |
